Conditions in all cases: mRNA level, 48 h; actives raise or lower the signal
Read-out in assay [1]: Insulin Like Growth Factor 1 (IGF1), IGF1 (gene 3479)
Kind of assay: LTEA_HepaRG_IGF1: Life Technologies and Expression Analysis (LTEA) Assay for Insulin Like Growth Factor 1 (IGF1) using HepaRG (AID 2283506). An outline of the steps:
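Differentiated human HepaRG cells were dosed for 48 h in serum-free induction medium with 0.5% DMSO, eight half-log concentrations up to 100 uM, in duplicate. IGF1 mRNA was quantified by qRT-PCR normalized to ACTB, GAPDH, POLR2A; bidirectional fitting versus DMSO.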

Read-out in assay [2]: Intercellular Adhesion Molecule 1 (ICAM1), ICAM1 (gene 3383)
Kind of assay: LTEA_HepaRG_ICAM1: Life Technologies and Expression Analysis (LTEA) Assay for Intercellular Adhesion Molecule 1 (ICAM1) using HepaRG (AID 2283507). An outline of the steps: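 Using the human liver line HepaRG, compounds are tested in duplicate over 48 h at concentrations up to 100 uM. Expression is determined by TaqMan qRT-PCR, normalized to endogenous controls, and analysed relative to 0.5% DMSO vehicle.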

Read-out in assay [3]: Insulin-like growth factor-binding protein 1 (IGFBP1), IGFBP1 (gene 3484)
The assay can be described thus: LTEA_HepaRG_IGFBP1: Life Technologies and Expression Analysis (LTEA) Assay for Insulin-like growth factor-binding protein 1 (IGFBP1) using HepaRG (AID 2283508). An outline of the steps: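 HepaRG, 48 h, 8 conc. (max 100 uM, half-log), duplicates, 0.5% DMSO. Readout: TaqMan qRT-PCR, ACTB/GAPDH/POLR2A normalisation. Fit: bidirectional vs DMSO.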

Read-out in assay [4]: Interleukin 6 (IL6), IL6 (gene 3569)
Kind of assay: LTEA_HepaRG_IL6: Life Technologies and Expression Analysis (LTEA) Assay for Interleukin 6 (IL6) using HepaRG (AID 2283509). Summed up: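 Differentiated human HepaRG cells, plated 48 h then switched to serum-free induction medium, were exposed in duplicate for 48 h to eight half-log concentrations up to 100 uM in 0.5% DMSO. IL6 mRNA measured by qRT-PCR, normalized to ACTB/GAPDH/POLR2A.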

Read-out in assay [5]: Interleukin 6 Receptor (IL6R), IL6R (gene 3570)
Kind of assay: LTEA_HepaRG_IL6R: Life Technologies and Expression Analysis (LTEA) Assay for Interleukin 6 Receptor (IL6R) using HepaRG (AID 2283510).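 On AC50: TaqMan qRT-PCR signal normalized to ACTB GAPDH and POLR2A housekeeping genes.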 Summed up: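 Differentiated human HepaRG cells, plated 48 h then switched to serum-free induction medium, were dosed in duplicate for 48 h at eight half-log concentrations up to 100 uM in 0.5% DMSO. IL6R mRNA quantified by qRT-PCR, normalized to ACTB/GAPDH/POLR2A; bidirectional fit versus DMSO.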

Read-out in assay [6]: Potassium channel subfamily K member 1 (KCNK1), KCNK1 (gene 3775)
The assay can be described thus: LTEA_HepaRG_KCNK1: Life Technologies and Expression Analysis (LTEA) Assay for Potassium channel subfamily K member 1 (KCNK1) using HepaRG (AID 2283511). Summed up:
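Differentiated human HepaRG cells in serum-free induction medium were exposed in duplicate for 48 h to 8 half-log concentrations up to 100 uM in 0.5% DMSO. KCNK1 mRNA was measured by TaqMan qRT-PCR, normalized to ACTB, GAPDH and POLR2A, and fitted bidirectionally versus DMSO.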

Read-out in assay [7]: Keratin 19 (KRT19), KRT19 (gene 3880)
The assay can be described thus: LTEA_HepaRG_KRT19: Life Technologies and Expression Analysis (LTEA) Assay for Keratin 19 (KRT19) using HepaRG (AID 2283512). An outline of the steps: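 Readout is qRT-PCR of KRT19 mRNA, normalized to ACTB, GAPDH and POLR2A, from HepaRG cells treated 48 h with eight-point half-log dilutions topping at 100 uM. Activity in either direction is scored relative to 0.5% DMSO vehicle.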

Read-out in assay [8]: JUN Transcription Factor, JUN (gene 3725)
The assay can be described thus: LTEA_HepaRG_JUN: Life Technologies and Expression Analysis (LTEA) Assay for JUN Transcription Factor using HepaRG (AID 2283513). An outline of the steps:
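Differentiated HepaRG cells were exposed to chemicals for 48 h in serum-free induction medium, 8 concentrations from 100 uM in half-log steps, 0.5% DMSO vehicle, in duplicate. JUN mRNA was quantified by TaqMan qRT-PCR, normalized to ACTB, GAPDH, POLR2A.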

Read-out in assay [9]: Lipase C (LIPC), LIPC (gene 3990)
The assay can be described thus: LTEA_HepaRG_LIPC: Life Technologies and Expression Analysis (LTEA) Assay for Lipase C (LIPC) using HepaRG (AID 2283514). An outline of the steps:
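Differentiated human HepaRG cells in serum-free induction medium were exposed in duplicate for 48 h to eight concentrations (top 100 uM, half-log steps, 0.5% DMSO). LIPC mRNA was quantified by TaqMan qRT-PCR, normalized to ACTB, GAPDH and POLR2A, with bidirectional fitting versus DMSO.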

Read-out in assay [10]: Lipoprotein lipase (LPL), LPL (gene 4023)
Kind of assay: LTEA_HepaRG_LPL: Life Technologies and Expression Analysis (LTEA) Assay for Lipoprotein lipase (LPL) using HepaRG (AID 2283515). Summed up:
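Differentiated human HepaRG cells in serum-free induction medium were exposed in duplicate for 48 h to eight half-log concentrations (top 100 uM) in 0.5% DMSO. LPL mRNA was quantified by TaqMan qRT-PCR, normalized to ACTB, GAPDH and POLR2A.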

Read-out in assay [11]: MicroRNA 122 (MIR122), gene 406906
The assay can be described thus: LTEA_HepaRG_MIR122: Life Technologies and Expression Analysis (LTEA) Assay for MicroRNA 122 (MIR122) using HepaRG (AID 2283516). Further: the transcript read is the microRNA miR-122. An outline of the steps:
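Differentiated human HepaRG cells were exposed 48 h in serum-free induction medium to eight half-log concentrations (top 100 uM, 0.5% DMSO). Transcript level was measured by TaqMan qRT-PCR, normalized to ACTB, GAPDH and POLR2A, and fitted bidirectionally versus DMSO.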

Read-out in assay [12]: matrix metalloproteinase-10 (MMP10), MMP10 (gene 4319)
The assay can be described thus: LTEA_HepaRG_MMP10: Life Technologies and Expression Analysis (LTEA) Assay for matrix metalloproteinase-10 (MMP10) using HepaRG (AID 2283517). Summed up: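 HepaRG, collagen I, ~100,000 cells/well; serum-free induction medium; 48 h exposure, duplicate, 8-pt half-log to 100 uM, 0.5% DMSO. Readout: TaqMan qRT-PCR, normalized to ACTB/GAPDH/POLR2A; bidirectional fit vs DMSO.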

Read-out in assay [13]: MYC, MYC (gene 4609)
Kind of assay: LTEA_HepaRG_MYC: Life Technologies and Expression Analysis (LTEA) Assay for MYC using HepaRG (AID 2283518). Summed up: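 Expression changes were scored by TaqMan qRT-PCR with ACTB, GAPDH and POLR2A normalization. Cultures in serum-free induction medium received duplicate 8-point concentration series, highest 100 uM, for 48 h; DMSO (0.5%) served as baseline.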

Read-out in assay [14]: Paternally Expressed 10 (PEG10), PEG10 (gene 23089)
The assay can be described thus: LTEA_HepaRG_PEG10: Life Technologies and Expression Analysis (LTEA) Assay for Paternally Expressed 10 (PEG10) using HepaRG (AID 2283520). An outline of the steps:
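Differentiated HepaRG cells, plated 48 h then switched to serum-free induction medium, were exposed in duplicate for 48 h to eight half-log concentrations topping at 100 uM in 0.5% DMSO. PEG10 mRNA was quantified by TaqMan qRT-PCR, normalised to ACTB, GAPDH and POLR2A.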

Read-out in assay [15]: Nuclear factor NF-kappa-B p105 subunit (Homo sapiens) (UniProt P19838)
Kind of assay: LTEA_HepaRG_NFKB1: Life Technologies and Expression Analysis (LTEA) Assay for Nuclear Factor Kappa B Subunit 1 (NFKB1) using HepaRG (AID 2283521).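 Further: TaqMan qRT-PCR transcript normalised to ACTB GAPDH and POLR2A housekeeping genes.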 Summed up:
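HepaRG, 48 h exposure; 8-pt half-log series from 100 uM in 0.5% DMSO; duplicates. Readout: NFKB1 mRNA by qRT-PCR (Fluidigm arrays), housekeeping-normalized. Gain/loss fit vs DMSO baseline.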

Read-out in assay [16]: Protein phosphatase 2A (PPP2R4), PTPA (gene 5524)
The assay can be described thus: LTEA_HepaRG_PPP2R4: Life Technologies and Expression Analysis (LTEA) Assay for Protein phosphatase 2A (PPP2R4) using HepaRG (AID 2283522). Summed up: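 Differentiated HepaRG cells in serum-free induction medium were exposed in duplicate for 48 h to eight concentrations, top 100 uM with half-log dilutions, in 0.5% DMSO. PPP2R4 mRNA was quantified by TaqMan qRT-PCR, normalized to ACTB, GAPDH and POLR2A.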

Read-out in assay [17]: Phosphatase and tensin (PTEN), PTEN (gene 5728)
Kind of assay: LTEA_HepaRG_PTEN: Life Technologies and Expression Analysis (LTEA) Assay for Phosphatase and tensin (PTEN) using HepaRG (AID 2283523). An outline of the steps:
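Differentiated human HepaRG cells, plated 48 h then switched to serum-free induction medium, were exposed in duplicate for 48 h to eight half-log concentrations up to 100 uM in 0.5% DMSO. PTEN mRNA measured by TaqMan qRT-PCR, normalized to ACTB/GAPDH/POLR2A, bidirectional fit versus DMSO.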

Read-out in assay [18]: solute carrier (SLC22A1), SLC22A1 (gene 6580)
Kind of assay: LTEA_HepaRG_SLC22A1: Life Technologies and Expression Analysis (LTEA) Assay for solute carrier (SLC22A1) using HepaRG (AID 2283524). An outline of the steps: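 Human HepaRG cells were plated 48 h, switched to serum-free induction medium, then exposed in duplicate for 48 h to 8-point half-log series from 100 uM in 0.5% DMSO. SLC22A1 mRNA measured by qRT-PCR, normalized to ACTB/GAPDH/POLR2A, fitted bidirectionally versus DMSO.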

Read-out in assay [19]: Pyruvate Dehydrogenase Kinase 4 (PDK4), PDK4 (gene 5166)
The assay can be described thus: LTEA_HepaRG_PDK4: Life Technologies and Expression Analysis (LTEA) Assay for Pyruvate Dehydrogenase Kinase 4 (PDK4) using HepaRG (AID 2283525). An outline of the steps:
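Differentiated human HepaRG cells, pre-cultured 48 h, were exposed in duplicate for 48 h in serum-free induction medium to eight half-log concentrations up to 100 uM in 0.5% DMSO. PDK4 mRNA was quantified by qRT-PCR, normalized to ACTB, GAPDH and POLR2A, bidirectional fitting versus DMSO.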

Read-out in assay [20]: matrix metalloproteinase-3 (MMP3), MMP3 (gene 4314)
Kind of assay: LTEA_HepaRG_MMP3: Life Technologies and Expression Analysis (LTEA) Assay for matrix metalloproteinase-3 (MMP3) using HepaRG (AID 2283519). An outline of the steps:
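Differentiated human HepaRG cells, plated 48 h on collagen I, were exposed in duplicate for 48 h in serum-free induction medium to eight half-log concentrations up to 100 uM in 0.5% DMSO. MMP3 mRNA was quantified by TaqMan qRT-PCR, normalised to ACTB, GAPDH and POLR2A.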

Structures are written as SMILES. The source made the active and inactive calls. How the source made its calls: active means hit-call score of the fitted dose curve at least 0.9, where 1 is the maximum; inactive means score below 0.9.

In general, AC50 refers to the concentration at which the activity in the assay is half-maximal.

Sequence of Nuclear factor NF-kappa-B p105 subunit (Homo sapiens) (P19838 whole entry, looked up): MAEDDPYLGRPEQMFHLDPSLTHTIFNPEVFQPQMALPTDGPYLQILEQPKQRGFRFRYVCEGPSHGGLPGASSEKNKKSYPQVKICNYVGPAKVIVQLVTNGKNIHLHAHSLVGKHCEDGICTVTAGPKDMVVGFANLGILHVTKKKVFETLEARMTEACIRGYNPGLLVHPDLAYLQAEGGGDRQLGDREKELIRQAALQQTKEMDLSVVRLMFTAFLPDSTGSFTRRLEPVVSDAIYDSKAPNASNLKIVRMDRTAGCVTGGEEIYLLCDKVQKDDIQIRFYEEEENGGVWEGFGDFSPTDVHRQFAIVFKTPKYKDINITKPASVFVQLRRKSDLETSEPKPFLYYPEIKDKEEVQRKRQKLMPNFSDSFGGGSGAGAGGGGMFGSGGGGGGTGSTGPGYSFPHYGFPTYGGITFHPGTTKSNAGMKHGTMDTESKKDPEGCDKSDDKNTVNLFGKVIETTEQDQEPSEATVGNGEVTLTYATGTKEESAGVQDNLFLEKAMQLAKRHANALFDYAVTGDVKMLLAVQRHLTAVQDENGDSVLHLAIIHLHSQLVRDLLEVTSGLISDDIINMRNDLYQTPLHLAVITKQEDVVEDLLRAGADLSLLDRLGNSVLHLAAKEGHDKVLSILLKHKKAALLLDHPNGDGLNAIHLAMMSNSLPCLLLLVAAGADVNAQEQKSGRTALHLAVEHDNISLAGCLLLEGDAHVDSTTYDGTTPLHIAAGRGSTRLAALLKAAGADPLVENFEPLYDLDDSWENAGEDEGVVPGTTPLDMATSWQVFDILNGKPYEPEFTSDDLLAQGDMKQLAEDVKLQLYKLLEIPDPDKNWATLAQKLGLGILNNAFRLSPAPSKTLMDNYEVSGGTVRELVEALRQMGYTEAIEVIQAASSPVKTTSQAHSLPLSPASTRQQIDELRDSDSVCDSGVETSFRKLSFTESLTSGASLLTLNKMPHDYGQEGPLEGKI

Consider `CCCCN(CCCC)CCCC`, for which the call in assay [1], in assay [2], in assay [3], in [4], in assay [5] and in [6] was inactive. Besides, the result in assay [7], in [8], in assay [9], in [10], in assay [11] and in assay [12] was inactive. For the same molecule, the call in [13], in assay [14], in assay [15], in [16], in [17] and in assay [18] was inactive. Also, the molecule was called inactive in assay [19].
Regarding `Oc1ccc2ccccc2c1N=Nc1ccccc1`, the AC50 was 50 µM (active) in assay [1]; 5.48 µM (active) in assay [3]; 15.7 µM (active) in assay [5]; 3.66 µM (active) in assay [7]; 11.8 µM (active) in [9]; 1.7 µM (active) in assay [10]. The AC50 in assay [11] was 9.92 µM (active); in [13], 6.08 µM (active); in assay [14], 19 µM (active); in assay [18], 10.5 µM (active); in assay [19] it was 4.28 µM (active). Also, the result in assay [2], in assay [4], in [6], in assay [8], in [12] and in assay [20] was inactive. Moreover, the molecule was classed as inactive in assay [15], in [16] and in [17].
`Nc1nc(N)c2nc(CNc3ccc(C(=O)N[C@@H](CCC(=O)O)C(=O)O)cc3)cnc2n1`: the call in assay [1], in assay [2], in assay [4], in assay [5], in [6] and in assay [7] was inactive. For the same molecule, the molecule was classed as inactive in assay [8], in assay [9], in [10], in assay [11], in assay [12] and in assay [13]. Also, the call in assay [14], in assay [15], in assay [16], in assay [17] and in [18] was inactive. In addition, the values for the AC50 in [3] and in assay [19] were 0.0937 µM (active) and 0.0967 µM (active), respectively.
Take `CC1(C)CC(N=C=O)CC(C)(CN=C=O)C1` (stereo not drawn): the molecule was classed as inactive in assay [1], in assay [2], in assay [3], in assay [4], in assay [5] and in [6]. Further, the molecule was classed as inactive in assay [7], in [8], in assay [9], in assay [10], in assay [11] and in [12]. Also, the outcome in assay [13], in assay [20], in [14], in assay [15], in [16] and in assay [17] was inactive. In addition, the molecule was classed as inactive in assay [18] and in [19].

(Values after PubChem BioAssay (EPA / NIEHS).)
